Drawing on PubChem BioAssay (Tox21), this text covers Potency and outcome for nine compounds.

The nature of test [1]: qHTS assay to identify small molecule agonists of the androgen receptor (AR) signaling pathway in the presence of an antagonist - cell viability counter screen (AID 1259379). Also: nearly all actives have a fitted effect of over 25% in size. Also: potency is read from the fitted curve at half-maximal effect. In outline:
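Each compound was tested at 15 concentrations on MDA-kb2 cells in the presence of 3.0uM nilutamide. Viability was measured by CellTiter-Fluor fluorescence after a 16 hr incubation at 37C in a CO2-free atmosphere.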

Test [2] in a line: qHTS assay to identify small molecule agonists of the estrogen receptor beta (ER-beta) signaling pathway - cell viability counter screen (AID 1259380). Also: nearly all actives have a fitted effect of over 30% in size. Also: potency is read from the fitted curve at half-maximal effect. In outline: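 Compounds dissolved in DMSO were pin-transferred onto ER-beta-UAS-bla HEK293T cells that had settled 6 hr, and exposure ran 16 hr at 37C. Following the reporter read, CellTiter-Glo luminescence after 30 min at room temperature indicated cytotoxicity.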

Test [3] addresses Androgen receptor (Homo sapiens) (UniProt P10275). In words: qHTS assay to identify small molecule agonists of the androgen receptor (AR) signaling pathway in the presence of an antagonist (AID 1259381; calls by dose curve; also: nearly all actives have a fitted effect of over 15% in size). The procedure, abridged: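 Plated MDA-kb2 cells (3,000/well) were pre-incubated 5hr, given nilutamide (3.0uM final) or buffer, then dosed with compounds in DMSO at 15 concentrations. Luciferase activity was quantified by luminescence after 16hr at 37C.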
(In general: qHTS replaces the single test concentration by a dilution series.)

Test [4] can be described thus: qHTS assay to identify small molecule antagonists of the estrogen receptor beta (ER-beta) signaling pathway - cell viability counter screen (AID 1259382). Also: nearly all actives have a fitted effect of over 55% in size. Also: potency is read from the fitted curve at half-maximal effect. The procedure, abridged:
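CellTiter-Glo ATP luminescence measured after the LiveBLAzer read in the same wells; ER-beta-UAS-bla HEK293T cells, 16 hr compound treatment with 1nM 17-beta-estradiol agonist at 37C, 5% CO2.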

A short description of test [5]: qHTS assay to identify small molecule agonists or antagonists of the thyroid stimulating hormone receptor (TSHR) signaling pathway - wild type cell line counter screen (AID 1259384; calls by dose curve). The procedure, abridged:
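Wild-type HEK293 cells were plated 18 h at 37 C/5% CO2, pin-dosed with compound plus Ro20-1724 medium, held 30 min at room temperature, then given cAMP-d2 and anti-cAMP-cryptate; fluorescence was read after 1 h. Fifteen concentrations, triplicate.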

The target in test [6] is Thyrotropin receptor (Homo sapiens) (UniProt P16473). Kind of test: qHTS assay to identify small molecule antagonists of the thyroid stimulating hormone receptor (TSHR) signaling pathway (AID 1259385; calls by dose curve; also: nearly all actives have a fitted effect of over 20% in size; also: potency is read from the fitted curve at half-maximal effect). In outline:
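TSHR-HEK293 cells were plated and held 18 h at 37C/5% CO2, then given compound plus Ro20-1724 and stimulated with TSH at 1.5 ng/mL final. After 30 min at room temperature, cAMP was detected with cAMP-d2/anti-cAMP-cryptate (1 h) by fluorescence.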

A short description of test [7]: qHTS assay to identify small molecule agonists of the estrogen receptor alpha (ER-alpha) signaling pathway in the presence of an antagonist - cell viability counter screen (AID 1259386).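 Also: cells exposed to compounds for 22 h at 37 °C before the viability read; nearly all actives have a fitted effect of over 30% in size.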 Also: potency is read from the fitted curve at half-maximal effect. The procedure, abridged:
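Using estrogen-depleted VM7Luc4E2 cells, the 15-concentration compound series was applied together with 10.0nM ICI-182,780 and incubated 22hr at 37C/5% CO2. Cell viability was then scored by CellTiter-Fluor.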

The target of test [8] is Progesterone receptor (Homo sapiens) (UniProt P06401). Kind of test: qHTS assay to identify small molecule antagonists of the progesterone receptor (PR) signaling pathway (AID 1346795; active = well fitted inhibition curve with a large enough effect in the signal ratio in the repeat runs, not every such curve was filed as active; the % refers to the signal ratio). In outline:
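Antagonist mode with agonist R5020 at 1 nM final and 16 hr incubation at 37C. Reporter was beta-lactamase driven by UAS in HEK293T (PR-UAS-bla), 2% charcoal-stripped serum; signal from LiveBLAzer FRET substrate, 2 hr at room temperature.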

Test [9] in a line: qHTS assay to identify small molecule antagonists of the progesterone receptor (PR) signaling pathway - cell viability counter screen (AID 1346798). Also: nearly all actives have a fitted effect of over 50% in size. Also: potency is read from the fitted curve at half-maximal effect. The procedure, abridged:
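Cytotoxicity read as CellTiter-Glo luminescence (30 min, room temperature) in the same wells as the beta-lactamase readout. HEK293T PR-UAS-bla cells in charcoal-stripped 2% FBS received compound and R5020, then 16 h at 37C, 5% CO2.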

Test [10] can be described thus: qHTS assay to identify small molecule agonists of the progesterone receptor (PR) signaling pathway - cell viability counter screen (AID 1346799; calls by dose curve; also: nearly all actives have a fitted effect of over 45% in size; also: potency is read from the fitted curve at half-maximal effect). In outline: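 Cytotoxicity measured by CellTiter-Glo luminescence (30 min, RT) in the same wells as the PR beta-lactamase agonist read. Those HEK293T cells had 16 h compound treatment at 37 C in 2% charcoal-stripped FBS medium.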

A short description of test [11]: qHTS assay to identify small molecule antagonists of the TGF-beta/Smad signaling pathway - cell viability counter screen (AID 1346824). Also: nearly all actives have a fitted effect of over 50% in size. Also: potency is read from the fitted curve at half-maximal effect. The procedure, abridged: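 SBE-bla HEK 293T cells were plated overnight at 37 C, then given compounds in DMSO plus TGF-beta1 (added as 0.25 ng/mL solution) for 5 hr. After the bla read, CellTiter-Glo was added to the same wells and luminescence read after 30 min at room temperature.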

Test [12] is described as follows: qHTS assay to identify small molecule agonists of the TGF-beta/Smad signaling pathway - cell viability counter screen (AID 1346829). Also: nearly all actives have a fitted effect of over 45% in size. Also: potency is read from the fitted curve at half-maximal effect. In outline:
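Luminescence from CellTiter-Glo, read after a 30 min room-temperature incubation, gives cell viability of SBE-bla HEK 293T cells treated 5 hr with compounds at 37 C.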

A short description of test [13]: qHTS assay to identify small molecule agonists of the TGF-beta/Smad signaling pathway (AID 1346859; active = well fitted activation curve with a large enough effect in the signal ratio in the repeat runs, not every such curve was filed as active; the % refers to the signal ratio; also: series mostly up to about 77 µM). The procedure, abridged:
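Fluorescence (ex 405 nm; em 460 and 530 nm) was read 2 h after LiveBLAzer FRET substrate at RT. The preceding compound treatment of overnight-plated SBE-bla HEK293T cells lasted 5 h at 37 C.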

Test [14] concerns the target Thyrotropin-releasing hormone receptor (Homo sapiens) (UniProt P34981). In words: qHTS assay to identify small molecule antagonists of the thyrotropin-releasing hormone receptor (TRHR) signaling pathway (AID 1346877; active = well fitted inhibition curve with a large enough effect in the repeat runs, not every such curve was filed as active; also: series mostly up to about 51 µM). In outline: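 Calcium signal in dye-loaded TRHR/HEK293 cells; compounds added 5 min before TRH (1 nM final); fluorescence monitored 3 min at 1 s steps.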

For test [15] the target is unchanged. In words: qHTS assay to identify small molecule agonists of the thyrotropin-releasing hormone receptor (TRHR) signaling pathway (AID 1346891; calls by dose curve; also: series mostly up to about 58 µM). The procedure, abridged:
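Agonist-mode intracellular calcium readout: kinetic fluorescence over 3 min at 1 s intervals after compound addition to TRHR-HEK293 cells (18 h seeded, 2 h dye-loaded at 37 C). Fifteen concentrations, triplicates.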

The target in test [16] is Progesterone receptor (Homo sapiens) (UniProt P06401). Kind of test: qHTS assay to identify small molecule agonists of the progesterone receptor (PR) signaling pathway (AID 1346784; calls by dose curve; also: nearly all actives have a fitted effect of over 30% in size). The procedure, abridged:
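Agonist qHTS: compounds pinned onto 3,000 PR-UAS-bla HEK 293T cells per well in charcoal-stripped serum medium, 16hr at 37C, then beta-lactamase activity measured by LiveBLAzer FRET fluorescence after 2 hours at room temperature.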

For test [17], the target named is Estrogen receptor (Homo sapiens) (UniProt P03372). In words: qHTS assay to identify small molecule agonists of the estrogen receptor alpha (ER-alpha) signaling pathway in the presence of an antagonist (AID 1259383; calls by dose curve; also: top concentration of the series differs between compounds; nearly all actives have a fitted effect of over 15% in size). In outline: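 Luminescent ERE-luciferase reporter, VM7Luc4E2 cells (endogenous ER-alpha); 10.0nM ICI-182,780 final; 15-point compound titration; 22hr at 37C; ONE-Glo, 30min RT.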
Sequence of Estrogen receptor (Homo sapiens) (P03372 whole entry, looked up): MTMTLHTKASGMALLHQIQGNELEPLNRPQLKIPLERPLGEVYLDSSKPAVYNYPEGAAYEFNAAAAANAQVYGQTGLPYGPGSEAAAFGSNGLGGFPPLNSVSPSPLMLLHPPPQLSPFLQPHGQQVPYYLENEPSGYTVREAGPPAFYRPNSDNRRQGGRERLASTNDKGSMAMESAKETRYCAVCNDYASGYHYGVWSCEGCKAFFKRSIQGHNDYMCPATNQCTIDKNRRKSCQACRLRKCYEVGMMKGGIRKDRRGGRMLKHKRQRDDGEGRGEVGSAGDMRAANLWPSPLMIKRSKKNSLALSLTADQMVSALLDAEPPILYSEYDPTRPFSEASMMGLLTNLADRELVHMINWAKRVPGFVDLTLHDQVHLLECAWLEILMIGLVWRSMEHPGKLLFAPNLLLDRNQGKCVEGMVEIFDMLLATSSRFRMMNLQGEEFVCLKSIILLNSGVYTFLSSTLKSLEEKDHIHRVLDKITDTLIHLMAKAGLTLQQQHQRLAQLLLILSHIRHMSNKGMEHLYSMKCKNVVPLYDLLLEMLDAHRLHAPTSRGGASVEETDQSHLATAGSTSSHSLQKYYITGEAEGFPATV

Test [18] has as its target Estrogen receptor beta (Homo sapiens) (UniProt Q92731). Kind of test: qHTS assay to identify small molecule agonists of the estrogen receptor beta (ER-beta) signaling pathway (AID 1259377; active = well fitted activation curve with a large enough effect in the signal ratio in the repeat runs, not every such curve was filed as active; the % refers to the signal ratio). The procedure, abridged: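 Ratiometric beta-lactamase FRET read-out came after 2 h substrate loading at room temperature. It followed 16 h compound treatment at 37C of GripTite HEK293T cells carrying a UAS-bla reporter, plated in 2% charcoal-stripped FBS medium.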

Test [19] has the same target. Kind of test: qHTS assay to identify small molecule antagonists of the estrogen receptor beta (ER-beta) signaling pathway (AID 1259378; active = well fitted inhibition curve with a large enough effect in the signal ratio in the repeat runs, not every such curve was filed as active; the % refers to the signal ratio). In outline: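 ER-beta-UAS-bla HEK293T (GripTite) cells in 2% charcoal-stripped FBS medium were preincubated 6 hr at 37C, dosed with compound, then stimulated with 1 nM E2 (final) for 16 hr; beta-lactamase reporter read by B/G FRET fluorescence after 2 hr substrate loading.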

Where “and” joins values, the source holds several entries; their conditions need not be identical. Identical values can stand only once. Records with an inconclusive call do not appear. Calls of active or inactive are those of the source. Unless noted, calls follow the shape of the dose curve; as a rule, active = well fitted curve in the direction sought with a large enough effect in the repeat runs; inconclusive = weak or mixed curves; inactive = no such curve, though single readings can be large; an effect the other way counts as inactive or inconclusive.

Sequence of Thyrotropin-releasing hormone receptor (Homo sapiens) (P34981 whole entry, looked up): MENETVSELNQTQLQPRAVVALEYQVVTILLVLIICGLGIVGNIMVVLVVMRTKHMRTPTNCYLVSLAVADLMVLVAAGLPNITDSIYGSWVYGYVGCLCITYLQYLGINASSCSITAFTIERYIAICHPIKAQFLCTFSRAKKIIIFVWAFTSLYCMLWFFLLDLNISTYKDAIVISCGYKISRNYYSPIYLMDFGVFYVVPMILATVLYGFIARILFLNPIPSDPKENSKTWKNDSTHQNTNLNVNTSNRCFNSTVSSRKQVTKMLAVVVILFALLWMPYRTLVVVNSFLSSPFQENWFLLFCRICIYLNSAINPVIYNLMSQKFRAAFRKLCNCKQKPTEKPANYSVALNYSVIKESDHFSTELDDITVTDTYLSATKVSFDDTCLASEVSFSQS
Sequence of Thyrotropin receptor (Homo sapiens) (P16473 whole entry, looked up): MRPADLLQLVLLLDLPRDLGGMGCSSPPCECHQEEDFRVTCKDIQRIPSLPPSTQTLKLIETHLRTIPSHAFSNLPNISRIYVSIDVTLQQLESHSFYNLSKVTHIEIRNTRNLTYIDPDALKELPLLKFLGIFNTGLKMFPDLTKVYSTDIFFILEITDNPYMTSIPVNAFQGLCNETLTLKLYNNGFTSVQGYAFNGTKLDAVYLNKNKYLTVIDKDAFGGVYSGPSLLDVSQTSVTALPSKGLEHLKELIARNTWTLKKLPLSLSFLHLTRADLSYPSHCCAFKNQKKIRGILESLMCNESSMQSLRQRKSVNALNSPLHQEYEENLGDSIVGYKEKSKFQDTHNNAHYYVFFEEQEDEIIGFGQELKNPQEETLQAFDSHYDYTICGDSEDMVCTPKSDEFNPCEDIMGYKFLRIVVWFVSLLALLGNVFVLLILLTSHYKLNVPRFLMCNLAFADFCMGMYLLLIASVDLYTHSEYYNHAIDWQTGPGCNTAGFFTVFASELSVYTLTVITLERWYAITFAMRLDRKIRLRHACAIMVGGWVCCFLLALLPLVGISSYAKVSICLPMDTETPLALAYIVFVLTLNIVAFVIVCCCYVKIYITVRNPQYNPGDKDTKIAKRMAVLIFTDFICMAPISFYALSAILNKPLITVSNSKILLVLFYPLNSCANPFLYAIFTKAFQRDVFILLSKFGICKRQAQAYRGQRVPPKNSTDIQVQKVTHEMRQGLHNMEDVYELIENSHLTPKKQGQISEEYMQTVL
Sequence of Progesterone receptor (Homo sapiens) (P06401 whole entry, looked up): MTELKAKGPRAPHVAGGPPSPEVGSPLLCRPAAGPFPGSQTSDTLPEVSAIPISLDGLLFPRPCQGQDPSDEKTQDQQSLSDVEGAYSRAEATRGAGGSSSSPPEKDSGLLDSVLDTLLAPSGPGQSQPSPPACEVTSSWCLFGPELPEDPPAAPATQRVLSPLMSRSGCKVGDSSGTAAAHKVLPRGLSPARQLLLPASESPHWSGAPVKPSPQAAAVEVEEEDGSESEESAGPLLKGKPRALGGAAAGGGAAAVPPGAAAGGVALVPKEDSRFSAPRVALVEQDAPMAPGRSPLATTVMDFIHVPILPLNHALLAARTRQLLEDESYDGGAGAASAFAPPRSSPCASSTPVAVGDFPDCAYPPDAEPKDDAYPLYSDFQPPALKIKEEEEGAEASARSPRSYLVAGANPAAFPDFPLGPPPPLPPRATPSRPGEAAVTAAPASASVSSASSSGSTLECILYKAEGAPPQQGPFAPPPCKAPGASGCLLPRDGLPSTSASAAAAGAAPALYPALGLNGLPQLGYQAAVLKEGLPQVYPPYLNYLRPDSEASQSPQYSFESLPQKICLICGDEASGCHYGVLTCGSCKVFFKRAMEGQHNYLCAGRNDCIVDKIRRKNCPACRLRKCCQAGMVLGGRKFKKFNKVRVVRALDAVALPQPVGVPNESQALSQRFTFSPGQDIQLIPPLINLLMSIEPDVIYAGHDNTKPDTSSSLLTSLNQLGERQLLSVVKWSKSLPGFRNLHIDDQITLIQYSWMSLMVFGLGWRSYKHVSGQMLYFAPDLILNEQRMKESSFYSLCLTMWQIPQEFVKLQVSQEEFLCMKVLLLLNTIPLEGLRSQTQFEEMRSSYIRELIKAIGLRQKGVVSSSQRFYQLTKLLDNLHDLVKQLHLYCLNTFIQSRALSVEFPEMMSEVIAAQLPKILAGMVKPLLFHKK
Sequence of Androgen receptor (Homo sapiens) (P10275 whole entry, looked up): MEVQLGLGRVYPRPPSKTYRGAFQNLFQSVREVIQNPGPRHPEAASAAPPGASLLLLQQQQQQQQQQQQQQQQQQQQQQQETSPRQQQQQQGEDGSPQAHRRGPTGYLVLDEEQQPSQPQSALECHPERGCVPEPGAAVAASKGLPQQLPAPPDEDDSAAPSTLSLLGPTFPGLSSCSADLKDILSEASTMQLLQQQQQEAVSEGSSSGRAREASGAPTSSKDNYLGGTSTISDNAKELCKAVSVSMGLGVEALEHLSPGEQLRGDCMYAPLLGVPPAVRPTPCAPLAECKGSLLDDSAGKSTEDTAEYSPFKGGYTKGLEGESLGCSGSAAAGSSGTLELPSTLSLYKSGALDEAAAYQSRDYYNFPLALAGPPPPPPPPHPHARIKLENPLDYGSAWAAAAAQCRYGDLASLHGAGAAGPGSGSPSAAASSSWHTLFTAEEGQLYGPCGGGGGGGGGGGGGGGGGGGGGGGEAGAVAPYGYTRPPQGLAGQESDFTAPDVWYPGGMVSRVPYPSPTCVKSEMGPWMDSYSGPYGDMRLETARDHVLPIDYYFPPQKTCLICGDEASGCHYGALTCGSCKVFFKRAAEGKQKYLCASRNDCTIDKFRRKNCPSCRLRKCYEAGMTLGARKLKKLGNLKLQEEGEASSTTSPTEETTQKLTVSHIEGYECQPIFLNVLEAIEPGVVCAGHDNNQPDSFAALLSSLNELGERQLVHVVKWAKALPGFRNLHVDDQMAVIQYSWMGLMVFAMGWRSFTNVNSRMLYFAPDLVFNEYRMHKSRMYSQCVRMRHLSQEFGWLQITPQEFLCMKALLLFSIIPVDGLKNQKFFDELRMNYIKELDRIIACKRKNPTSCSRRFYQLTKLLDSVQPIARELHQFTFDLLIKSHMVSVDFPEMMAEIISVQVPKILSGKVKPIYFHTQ
Sequence of Estrogen receptor beta (Homo sapiens) (Q92731 whole entry, looked up): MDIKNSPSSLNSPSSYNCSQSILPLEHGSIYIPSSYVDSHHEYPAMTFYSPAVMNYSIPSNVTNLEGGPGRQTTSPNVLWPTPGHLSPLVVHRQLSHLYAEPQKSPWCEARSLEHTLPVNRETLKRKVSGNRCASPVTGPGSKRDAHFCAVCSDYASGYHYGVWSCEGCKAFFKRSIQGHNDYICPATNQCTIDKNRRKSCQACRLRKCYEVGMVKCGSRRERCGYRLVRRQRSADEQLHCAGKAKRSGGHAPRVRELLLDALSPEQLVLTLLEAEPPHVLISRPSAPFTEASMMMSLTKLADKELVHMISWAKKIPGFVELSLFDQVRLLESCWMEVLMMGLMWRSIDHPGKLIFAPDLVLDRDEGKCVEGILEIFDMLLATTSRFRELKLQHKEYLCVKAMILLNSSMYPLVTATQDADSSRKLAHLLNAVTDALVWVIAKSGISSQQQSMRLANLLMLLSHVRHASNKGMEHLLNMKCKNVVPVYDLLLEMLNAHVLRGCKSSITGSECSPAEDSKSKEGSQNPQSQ

Consider `CC(CC(C(N)=O)(c1ccccc1)c1ccccc1)N(C)C` (stereo unspecified), for which the Potency entry in test [1], in [2], in [3], in [4], in [6] and in test [7] was “inactive” throughout. Besides, the Potency result in test [8], in [9], in [10], in test [11], in test [12] and in test [14] was “inactive” in each case. The call in [5], in [13] and in test [15] was inactive.
Consider `CCCCCl`, for which the Potency result in test [1], in test [2], in [4], in [6], in test [7] and in test [16] was “inactive” each time. Moreover, the Potency entry in test [10], in test [12] and in [14] was “inactive” in each case. In addition, the result in test [5], in test [13] and in [15] was inactive.
Consider `Nc1cccc2ccccc12`, for which the Potency entry in [1], in test [2], in test [4], in test [17], in test [6] and in test [7] was “inactive” in each case. The Potency entry in test [16], in [9], in test [10], in test [11], in test [12] and in test [14] was “inactive” throughout. Also, the compound was called inactive in test [5] and in test [15].
As for `C[C@H](N)[C@H](O)c1ccc(O)c(O)c1`, the Potency result in test [18], in test [1], in test [4], in [17], in [8] and in test [9] was “inactive” in each case. The Potency entry in [10], in test [12] and in test [14] was “inactive” throughout. Moreover, the compound was classed as inactive in test [15].
Take `O=[N+]([O-])/C=C/c1ccccc1`: the Potency was 44 µM (active) and 68.6 µM (active) in test [1]; 27.8 µM (active) and 21.7 µM (active) in [6]. The Potency entry in test [4], in test [7], in [9], in test [10], in test [11] and in test [12] was “inactive” each time. In test [14], the Potency result is “inactive”. The compound was called inactive in test [5], in test [13] and in [15].
Consider `O=C(Cl)OCCOCCOC(=O)Cl`, for which the Potency entry in test [1], in test [2], in test [3], in test [4], in test [17] and in test [6] was “inactive” each time. Also, the Potency entry in test [7], in test [16], in test [8], in test [9], in test [11] and in test [12] was “inactive” each time. Moreover, the call in test [5] and in test [13] was inactive.
For `[Cl-].[Cl-].[Hg+2]`, in [1], the Potency entry was “inactive”. The Potency in test [2] is 5.42 µM (active) and 3.86 µM (active); in test [4], 4.31 µM (active) and 4.86 µM (active); in [7], 54.2 µM (active) and 27.3 µM (active); in test [9], 4.83 µM (active) and 2.43 µM (active); in [10], 5.42 µM (active) and 2.17 µM (active); in [11], 24.4 µM (active) and 54.9 µM (active). In addition, the Potency in [12] is 54.7 µM (active) and 54.9 µM (active). Besides, the outcome in test [13] was inactive.
On to `CC(Oc1cccc(Cl)c1)C(=O)O` (stereo unspecified), for which the Potency result in test [19], in [1], in [2], in test [4], in [6] and in test [7] was “inactive” in each case. In addition, the Potency entry in test [16], in [8], in test [9], in test [10], in [11] and in [12] was “inactive” throughout. In addition, the Potency result in test [14] was “inactive”. In addition, the call in test [5], in [13] and in [15] was inactive.
In the case of `CCOC(C(=O)OCCN(C)C)(c1ccccc1)c1ccccc1`, the Potency entry in test [1], in test [2], in [4], in [6], in [7] and in test [16] was “inactive” in each case. Besides, the Potency result in test [8], in test [9], in [10], in [11], in [12] and in [14] was “inactive” in each case. Besides, the result in test [5] and in test [15] was inactive.
